Source: PubChem (National Center for Advancing Translational Sciences (NCATS))
HCV inhibitor: blocks hepatitis C virus. Huh7.5.1 HCVcc-Cre infection, luciferase reporter, 44 h. 340,000 tested, 3.4% active. Potency, µM (series often up to 41.8 µM), inactives show top-dose activity change, negative = inhibition, usual class: inhibitors; note: % is set by controls: 0 for no effect and ±100 for the full control effect
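HCVcc-Cre virus at an moi near 0.5 was added right after compound to cells cultured 4 h from seeding (1,000 cells/well). Luciferase activity was determined 44 h later, 15 min after substrate addition at RT.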
VACV mCherry inh: vaccinia inhibition (mCherry reporter). Vaccinia virus mCherry reporter infection, fluorescence. Potency, µM (titrated, usually from 36.5 µM), for inactives: at the top dose activity change, negative = inhibition, usual class: inhibitors. 310,000 tested, 0.63% active; calls by dose curve; tested in A549 cells; note: % is set by controls: 0 for no effect and ±100 for the full control effect; nearly all actives have a fitted effect of over 35% in size
Vaccinia Venus: vaccinia inhibition (Venus reporter); Vaccinia virus Venus reporter expression, fluorescence; Potency, µM (series often up to 36.5 µM), without a hit: top-dose activity change, negative = inhibition, actives largely listed as inhibitors; 330,000 tested, 0.46% active; calls by dose curve; tested in A549 cells; note: % is set by controls: 0 for no effect and ±100 for the full control effect; nearly all actives have a fitted effect of over 30% in size
Pf growth 96h: P. falciparum growth inhibition at 96 hours. P. falciparum luciferase reporter growth, 96 h. Potency, µM (doses to about 28.7 µM), without a hit: top-dose activity change, negative = inhibition, most hits filed as inhibitors. 320,000 tested, 6.9% active; note: % is set by controls: 0 for no effect and ±100 for the full control effect
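Cell-based qHTS: luciferase-tagged P. falciparum in erythrocytes (2% hematocrit, 0.05% parasitemia final) incubated with compounds for 96 hours, 37 C, 5% CO2; luciferase detection reagent then added and luminescence measured.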
Pf growth 48h: inhibits P. falciparum growth in the first generation, 48 h. P. falciparum luciferase growth in erythrocytes, 48 h. Potency, µM (titrated, usually from 28.7 µM), without a hit: at the top dose activity change, negative = inhibition, hits mostly inhibitors. 310,000 tested, 5.9% active. AID 504832; note: % is set by controls: 0 for no effect and ±100 for the full control effect
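Here the parasites carry a stable luciferase gene and grow inside erythrocytes in Albumax-based RPMI medium with compound for one erythrocytic cycle. Activity is scored as loss of luminescent signal.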
NS1 inh: blocks influenza NS1 protein function; Potency, µM (doses to about 46.1 µM), for the others: top-dose activity, positive = more growth; 270,000 tested, 0.4% active; AID 2326; calls by dose curve; note: actives are rising curves; nearly all actives have a fitted effect of over 50% in size
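Growth recovery, yeast-based: influenza A NS1 expressed in S. cerevisiae causes slow growth, and suppressors are detected by OD600. The parent strain without NS1 is used as positive control.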
Active calls of the source: *; i = inactive; ? = inconclusive; . = no result given; ! = a repeat was not active; [ ] = another dose, or the depositor's remark. Only some compounds are listed: those with a hit (about 11% of all), similar ones and a draw of the others. Unless noted, calls come from the whole dose curve; as a rule, active = well fitted inhibition curve with a large enough effect; inconclusive = small, poorly fitted or top-dose-only effect, or another doubt; inactive = no such curve, though single readings can be large or run the other way. Potency is the fitted concentration of half-maximal effect.

SMILES	HCV inhibitor	VACV mCherry inh	Vaccinia Venus	Pf growth 96h	Pf growth 48h	NS1 inh
COC(=O)CCN(C(=O)C1CCN(S(=O)(=O)c2c(C)noc2/C=C/c2ccccc2F)CC1)c1ccccc1	.	-8%[7.34 µM]	-10%[7.34 µM]	.	.	.
O=C(c1ccc2c(c1)OCO2)C1CCCN(Cc2ccc(OC(F)F)cc2)C1 (configuration not stated)	13µM*	.	.	10µM*	25%	1%
COc1ccc(/C=C2/S/C(=N/S(=O)(=O)Cc3ccccc3)NC2=O)cc1OC	17%	.	.	12µM*	?	15%
C=CCn1c(=O)c(C(=O)Nc2cc(C)ccn2)c(O)c2ccccc21	?	i	-6%	?	18%	-8%
CC(=O)c1ccc(OCc2nnn(CC(=O)NS(=O)(=O)Cc3ccccc3)c2-c2ccccc2)cc1	.	12%	6%	.	.	.
O=C(O)c1nc(-c2ccccc2)n(-c2ccccc2)n1	5%	-11%	-8%	41%	-8%	0%
COc1ccc(S(=O)(=O)N2CCCN(S(=O)(=O)c3ccc(OC)c(C)c3)CC2)cc1C	?	-23%	-24%	-11%	13%	18%
COc1ccccc1Nc1ncc(C(=O)N2CCN(Cc3ccc(OC)c(OC)c3OC)CC2)c2ccccc12	13µM*	-15%	-19%	?	?	.
NC1=NC[C@@H](Cc2ccc(O)cc2)N1CCCCC1CCCCC1	20%	-3%	-21%	1.2µM*	1.9µM*	-1%
Cc1cc2c(cc1C)NC(c1nc3ccccc3[nH]1)C1=C(CC(C)(C)CC1=O)N2 (configuration not stated)	11%	-11%	-17%	-2%	5%	-8%
O=C(CCS(=O)(=O)c1ccc(F)cc1)Nc1nc(-c2ccccn2)cs1	-1%	.	.	?	?	-12%
CSc1ccccc1NC(=O)CN(C)CC(=O)c1c(C)[nH]c2ccccc12	?	-27%	-15%	?	4.1µM*	.
Cc1ccccc1C(=O)NC(=S)N(C)C1CCCCC1	1%	-24%	-15%	?	15µM*	-3%
COc1cc(C)cc(CN2CC=C(c3ccccc3)CC2)c1O	?	.	.	?	1.2µM*	.
C=CCC1(CC=C)CCCN1C(=O)c1cc(COc2cncc(Cl)c2)on1	.	.	.	?	?	-43%
Nc1c(Cl)cnn(-c2ccccc2)c1=O	15%	.	.	.	.	.
N#CC1c2ccccc2-n2nncc2CN1C(=O)CCc1ccccc1 (configuration not stated)	12%	i	-9%	.	.	.
CS(=O)(=O)N(CC(=O)N1CCOCC1)Cc1ccc(Cl)cc1	-8%	.	?	7.4µM*	-2%	-15%
Cc1ccccc1NC(=O)CSc1nc(-c2cccs2)nc2cc(=O)[nH]n12	.	-21%	-14%	-4%	?	.
Cc1ccc(SCC(=O)OCC(=O)N(CC(C)C)C2CCS(=O)(=O)C2)cc1C (configuration not stated)	1%	i	-6%	40%	-7%	.
Cc1c2c(cc3c1[nH]c1ccccc13)C=NCC2	10µM*	?	-28%	.	.	.
O=C(CCS(=O)(=O)c1ccc(Br)s1)Nc1cc(C(F)(F)F)cc(C(F)(F)F)c1	.	13µM*	?	.	.	.
COc1cc(NC(=O)c2cc(-c3cccc(O)c3)on2)cc(OC)c1OC	11µM*	?	-19%	31%	.	-14%
CS(=O)(=O)N(CC(=O)N1CCCCCC1)Cc1ccc(Cl)cc1	-18%	-7%	-6%	.	14%	-9%
CCOC(=O)c1sc(S(C)(=O)=O)c2c1CCc1conc1-2	-17%	-4%	3%	-20%	?	-2%
SMILES	HCV inhibitor	VACV mCherry inh	Vaccinia Venus	Pf growth 96h	Pf growth 48h	NS1 inh
CC1CCN(CC(=O)Nc2ccc(C(=O)N3CCCCC3)cc2)CC1	20%	-14%	-24%	3.3µM*	0%	2%
COc1ccccc1C(=O)NCCC(=O)NCCC12CC3CC(CC(C3)C1)C2	?	?	-23%	-23%	1%	7%
N=c1ccn(Cc2ccc(Cl)cc2)cc1	1.1µM*	.	?	7%	1.9µM*	1%
CCC(=O)Oc1ccc(C(=O)Nc2c[nH]c(=O)[nH]c2=O)cc1	2%	i	-6%	28%	17%	2%
COc1cc(OC)c2c(-c3cccc(-c4ccc(OC)c(OC)c4)c3)cc(=O)oc2c1	?	-25%	?	.	.	.
Cc1ccc(C(=O)NC(=S)Nc2ccc(S(=O)(=O)N(C)c3ccccc3)cc2)cc1	13%	.	-12%	.	4%	7%
CC(Oc1ccc(F)cc1)C(=O)Nc1nc(-c2ccccn2)cs1 (configuration not stated)	8.9µM*	?	?	2.3µM*	2.6µM*	.
Cc1cc(C)c(O)c(CN(C)Cc2cc(Cl)cc(Cl)c2O)c1	?	2.8µM*	?	.	.	.
CCOc1ccccc1N1CCN(CC(=O)Nc2ccccc2C(=O)NC2CC2)CC1	?	-10%	-11%	?	9.3µM*	.
CC(C)n1nnnc1SCC(=O)NNC(=O)C1CCCCC1	14%	-15%	-13%	9%	8%	1%
Cc1cccc(Nc2c([N+](=O)[O-])cc(C(=O)N3CC(=O)Nc4ccccc43)cc2[N+](=O)[O-])c1	?	-8%	-18%	?	9.3µM*	.
O=C(CSc1cccc2cccnc12)N/N=C/c1ccc(O)cc1	-19%	.	.	10%	-13%	-2%
CN(Cc1ccc(Cl)c(Cl)c1)C(C(=O)NCc1ccccc1)c1ccc(C(F)(F)F)cc1 (configuration not stated)	.	11µM*	?	.	.	.
COC(=O)C1=C(c2ccccc2OCc2ccccc2)C[C@@H]2CC[C@H]1N2C(=O)NC1CCN(Cc2ccccc2)CC1	?	?	?	?	13µM*	.
CN(C)CCCN(C(=O)c1nc2ccccc2s1)c1nc2ccc(F)cc2s1	?	-11%	4%	.	.	.
CCNC(=O)/C=C1\NC(C)(C)Cc2c1ccc1ccccc21	-23%	-21%	-11%	?	.	-11%
COc1ccc2ccc(O)c(CN(C)CC(=O)Nc3ccccc3C(F)(F)F)c2c1	2%	?	-22%	?	12µM*	15%
COc1ccc(CNCC(=O)Nc2cc(C)nn2-c2nc(C)cc(C)n2)cc1OC	-4%	.	.	5%	13%	2%
COc1ccc(/C(C)=N/NS(=O)(=O)c2ccccc2)c(OC)c1	-12%	i	-8%	1%	?	.
COC(=O)C1=C(c2ccc(OC(F)(F)F)cc2)C[C@@H]2CC[C@H]1N2C(=O)NCC1CC1	?	-12%	?	?	?	.
